Assay outcomes deposited in PubChem BioAssay by Broad Institute.
Shown is part of a subset that was picked to be rich in hits.
BL2 CD40 inh: inhibitors of CD40-induced NF-kB signaling, primary screen, BL2 cells, luciferase reporter, single point. CD40L-induced, 4 h. inhibition, % at 10 µM. actives 0.94% (n = 83,000). AID 1053188, 2014;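 active = mean inhibition of at least 50% with a set share of replicates also reaching that level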
Of the large screens only hits and unclear results are named; the others gave an inactive call; ! = a repeat was not active; [ ] = another dose, or the depositor's remark.

CC12C=CC(=O)C=C1CCC1C3CCC(O)(C(=O)CO)C3(C)CC(O)C12F (stereo not given)	none
CN(Cc1ccccc1)S(=O)(=O)c1cccc2cccnc12	none
Cc1nonc1OC(C)CNc1ccc([N+](=O)[O-])cc1 (stereo not given)	none
CN1c2ccc(Br)cc2[C@@H]2[C@@H](CCN2C(=O)C2CC2)[C@@H]1CO	none
C[C@H](CO)N1C[C@H](C)[C@H](CN(C)CC2CCCCC2)OCCCC[C@H](C)Oc2ccc(NC(=O)Nc3ccc(C(F)(F)F)cc3)cc2C1=O	BL2 CD40 inh 76[25 µM]
CC(C)Sc1nc2ccccc2c(=O)[nH]1	none
O=C(CN1CCCCCC1)N1c2ccccc2C=Cc2ccccc21	none
CCC(=O)NC(c1ccc(OC)cc1)c1cc(Cl)c2cccnc2c1O (stereo not given)	none
O=S(=O)(Cc1ccccc1)N1CC2(C1)[C@H](c1ccccc1)[C@H](CO)N2CC1CCCC1	none
CC1(C)CC(=O)C/C(=N/Nc2nc3ccccc3s2)C1	BL2 CD40 inh 49.7
CC1CCCC(CC(=O)O)(CC(=O)O)C1 (stereo not given)	none
C[C@@H]1CCCCO[C@H](CN(C)Cc2ccc(Cl)c(Cl)c2)[C@@H](C)CN([C@H](C)CO)C(=O)c2cc(NS(=O)(=O)c3cccs3)ccc2O1	none
O=C1C=CC(=O)N1c1cccc2cccnc12	BL2 CD40 inh 49.9
CCOC(=O)C1(Cc2cccc(F)c2)CCN(Cc2nc(CC)[nH]c2C)CC1	none
CCOC(=O)C1(CCOc2ccccc2)CCN(Cc2cnc(C)s2)CC1	none
Cc1ccc(S(=O)(=O)Nc2cccc(C(=O)N3CCCC3)c2)cc1F	none
Cc1ccccc1S(=O)(=O)/N=C(/Nc1nc2ccccc2s1)c1ccccc1	none
O=C(Nc1ccc(N2CCN(C(=O)c3ccco3)CC2)cc1)c1ccc2c(c1)OCO2	none
N=C(N)c1ccc(OCCCCCOc2ccc(C(=N)N)cc2)cc1	BL2 CD40 inh 62
COC(=O)CN1C(=S)N(c2ccc(F)cc2)C(=O)C1CC(=O)Nc1ccccc1 (stereo not given)	none
O=C(Nc1nc2ccccc2s1)c1cnccn1	none
OC(c1cc(-c2cccc(Cl)c2)nc2ccccc12)C1CCCCN1 (stereo not given)	BL2 CD40 inh 65.0
Cc1nc(Nc2nc3ccccc3o2)nc(C)c1C(=O)Nc1ccc(F)cc1	none
Cc1ccccc1C(=O)N1CCC(C(=O)Nc2nccs2)CC1	none
Cc1ccc(-n2c(SCc3cccc(F)c3)nnc2-c2cccc(C)c2)cc1	none
O=C(C[C@@H]1C[C@H]2c3cc(NC(=O)C4CCOCC4)ccc3O[C@H]2[C@@H](CO)O1)NCc1ccc(Oc2ccccc2)cc1	none
N#C[C@H]1[C@H](c2ccccc2-c2ccc(F)cc2)[C@@H](CO)N1C(=O)NC1CCCCC1	none
CCS(=O)(=O)c1ccc2oc(SCC(=O)Nc3ccc(OC)cc3)nc2c1	none
Cc1cc(NC(=O)c2cccs2)n(-c2ccccc2)n1	none
O=C(c1ccccc1F)N1CC(=O)N2[C@H](C1)[C@H](c1ccc(C#Cc3ccccc3)cc1)[C@@H]2CO	none
c1ccc(-c2nnc(Cn3c4ccccc4c4nc5ccccc5nc43)o2)cc1	none
N#C[C@H]1[C@@H](c2ccc(C#Cc3ccc(F)cc3)cc2)[C@H](CO)N1C(=O)C1CCCC1	none
O=C(CCN1CCC(c2ccccc2)C1)c1ccccc1 (stereo not given)	none
COc1cc2c3nnc(-c4ccccc4)c-3cn(Cc3ccc(F)cc3)c2cc1OC	BL2 CD40 inh 55
CC(=O)OC1CCC2(C)C(CCC3C4CC=C(C(C)=O)C4(C)OC(=O)CC32)C1 (stereo not given)	BL2 CD40 inh 97.8
C/C(=N\OCC(=O)Nc1nc2ccccc2s1)c1ccccc1	none
COc1ccc2cc(-c3cc(C(=O)O)c4ccccc4n3)ccc2c1	BL2 CD40 inh 83.5
CC(=O)N/C(N)=N/c1nc2cc(C)ccc2o1	none
CCSc1nc2cc(OC)c(OC)cc2c(=O)n1CC	none
O=C(Nc1cccc(N2C(=O)C=CC2=O)c1)c1cccs1	BL2 CD40 inh 99
C[C@@H](C(=O)N(C)C[C@@H]1OCc2ccccc2-c2c(n(C)c3ccccc23)C(=O)N([C@@H](C)CO)C[C@@H]1C)c1ccccc1	none
COc1cccc(/C=C/C(=O)OCC(=O)NC2CCCCCCC2)c1	none
COc1ccc(S(=O)(=O)N(C)C[C@@H]2OCCCC[C@@H](C)Oc3ccc(NC(=O)Nc4ccc(F)cc4)cc3C(=O)N([C@@H](C)CO)C[C@H]2C)cc1	none
S=c1[nH]c2cnc(Cl)nc2[nH]1	none
C[C@H]1CN([C@@H](C)CO)C(=O)c2cc(NC(=O)Nc3ccc(C(F)(F)F)cc3)ccc2O[C@H]1CN(C)S(=O)(=O)c1ccc(Cl)cc1	none
COC(=O)c1cc(=O)nc2sc(-c3ccc(F)cc3)nn12	none
C[C@H]1CN([C@@H](C)CO)C(=O)c2cc(C#CCc3ccccc3)cnc2O[C@H]1CN(C)C(=O)C1CCOCC1	none
CCN(CC)CCCNS(=O)(=O)c1ccc(OC)cc1	none
CC(=O)Nc1nc(-c2cccc3ccccc23)cs1	none
Cc1ccccc1Cn1cc(NC(=O)COc2ccccc2)cn1	none
COCC#Cc1ccc([C@H]2[C@@H](CO)N3C(=O)CN(C(=O)C4CCCCC4)C[C@H]23)cc1	none
Cc1cccc(NC(=O)N(Cc2cc3cc(C)ccc3[nH]c2=O)CC2COCCO2)c1 (stereo not given)	none
N#C[C@H]1[C@@H](c2ccc(C#Cc3ccc(F)cc3)cc2)[C@H](CO)N1C(=O)Nc1ccc(F)cc1	none
O=C(Nc1ccc(N2CCOCC2)cc1)c1cn2ccccc2n1	BL2 CD40 inh 57
CN(C)c1ccc(C(=O)OCc2cc(=O)n3ccsc3n2)cc1	none
COc1ccc(-c2cn3c(n2)CCC3)cc1	none
COCCCNC(=O)c1ccc([N+](=O)[O-])c(Cl)c1	none
CN(C)C(=O)c1cccc(-c2ccc([C@@H]3[C@H](CO)N4CCCCN(Cc5cccnc5)C[C@@H]34)cc2)c1	none
COc1ccc(C(=O)N2CCC(N3CCN(c4ccccc4)CC3)CC2)cc1	none
Cc1c(Cl)cnc(NC(=O)CSc2n[nH]c(N)n2)c1Cl	none
Cc1ccc(-n2nc(C)c(C3(O)C(=O)N(C)c4ccccc43)c2N)cc1 (stereo not given)	none
Cc1cc(C)nc(Sc2ncnc(N)c2[N+](=O)[O-])n1	BL2 CD40 inh 81.6
N#C[C@@H]1[C@@H](c2ccccc2-c2ccccc2)[C@@H](CO)N1C(=O)NC1CCCC1	BL2 CD40 inh 53[25 µM]
Cc1ccc2c(c1)CCCN2C(=O)c1ccc2c(c1)OCO2	none
N#Cc1ccccc1COC(=O)c1cc(S(=O)(=O)N2CCOCC2)ccc1F	none
Cc1cc(S(=O)(=O)Nc2ccc(C(=O)NCCCN3CCOCC3)cc2)ccc1F	none
CCCC(=O)O[C@]1(C(=O)COC(C)=O)CC[C@H]2[C@@H]3C[C@H](F)C4=CC(=O)C=C[C@]4(C)[C@@]3(F)[C@@H](O)C[C@@]21C	BL2 CD40 inh 56.1
NCCOc1ccc(C23CC4CC(CC(C4)C2)C3)cc1	BL2 CD40 inh 104
COc1ccc(NC(=O)Nc2ccc3c(c2)CCC3)c(OC)c1	none
CC(/C=C1\SC(=O)N(CCCC(=O)O)C1=O)=C\c1ccccc1	BL2 CD40 inh 48
C=CCN1C(=O)c2ccc(C(=O)N(CC(C)C)c3c(N)n(CCCC)c(=O)[nH]c3=O)cc2C1=O	none
c1cc2nncn2nc1N1CCCC1	none
OC[C@H]1[C@@H](c2ccc(-c3cccnc3)cc2)[C@@H]2CN(Cc3ccccn3)CCCCN12	none
Cc1cc(C(=O)COC(=O)c2ccncc2)c(C)n1CCc1ccc(F)cc1	none
